# Molecular target: NKX3-2 (Homo sapiens, UniProt P78367 192-278, P234S)
# Experiment: PBM; 200 nM protein, PBS
# Conditions: dsDNA, one strand shown
# Chain of NKX3-2 (Homo sapiens, UniProt P78367 192-278, P234S) (P78367 192-278 P234S): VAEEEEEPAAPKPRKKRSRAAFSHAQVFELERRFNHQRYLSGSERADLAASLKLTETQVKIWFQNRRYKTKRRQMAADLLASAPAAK
row,Sequence,binding signal
1,ACCGGCCT,"10.6 upbm affinity estimate (log intensity, higher = more binding, comparable within an allelic series)"
2,GCAGCCCC,"10.7 upbm affinity estimate (log intensity, higher = more binding, comparable within an allelic series)"
3,CGCCGGGA,"10.5 upbm affinity estimate (log intensity, higher = more binding, comparable within an allelic series)"

# Molecular target: NKX3-2 (Homo sapiens, UniProt P78367 192-278)
# Sequence (P78367 192-278): as the sequence (P78367 192-278 P234S) above, with S43P counted along it
# Experiment: PBM; 200 nM protein, PBS
# Conditions: dsDNA, one strand shown
row,Sequence,binding signal
1,ACCGGCCT,"10.5 upbm affinity estimate (log intensity, higher = more binding, comparable within an allelic series)"
2,GCAGCCCC,"10.7 upbm affinity estimate (log intensity, higher = more binding, comparable within an allelic series)"
3,CGCCGGGA,"10.5 upbm affinity estimate (log intensity, higher = more binding, comparable within an allelic series)"

# Source: article PMC11006913
